Compounds with a hit are over-represented: about 0.51% of the library has one in this group of screens.
Epigenetic reg: Quantitative High-Throughput Screen for Regulators of Epigenetic Control; murine LDR cells, GFP reporter derepression, 30 h; Potency, µM (doses to about 53.9 µM), without a hit: at the highest dose GFP activation, hits mostly activators; 0.2% of 280,000 active; note: % of control where 0% means no effect; nearly all actives have a fitted effect of over 60% in size
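Murine LDR cells carrying a silenced, genomically integrated CMV-driven GFP reporter were exposed to compound for 30 hours at 37 C. After PBS washes, GFP-positive cells (20–120 um objects) were counted by laser-scanning microplate cytometry.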
Vif-APOBEC3G blk: qHTS for Inhibitors of Vif-A3G Interactions: qHTS; 0.076% of 410,000 active; Potency, µM (top dose mostly 46.1 µM), for the others: top-dose activity, negative = active, actives largely listed as inhibitors; HeLa A3G-eYFP + Vif (tagged APOBEC3G with the HIV-1 protein that degrades it), YFP fluorescence, overnight; DNA dC->dU-editing enzyme APOBEC-3G (Homo sapiens), Q9HC16; note: % is set by controls: 0 for no effect and ±100 for the full control effect; nearly all actives have a fitted effect of over 60% in size
Target sequence (Q9HC16 whole entry, looked up): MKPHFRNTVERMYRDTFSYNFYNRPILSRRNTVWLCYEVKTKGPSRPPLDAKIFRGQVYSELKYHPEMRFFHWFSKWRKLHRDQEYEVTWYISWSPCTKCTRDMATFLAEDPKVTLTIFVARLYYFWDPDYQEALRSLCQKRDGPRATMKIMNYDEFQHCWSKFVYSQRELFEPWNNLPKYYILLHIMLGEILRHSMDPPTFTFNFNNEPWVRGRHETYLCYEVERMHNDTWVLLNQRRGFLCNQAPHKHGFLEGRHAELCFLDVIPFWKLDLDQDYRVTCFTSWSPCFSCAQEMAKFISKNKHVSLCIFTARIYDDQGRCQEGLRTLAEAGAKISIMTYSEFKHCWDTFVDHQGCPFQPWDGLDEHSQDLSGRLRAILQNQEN
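HeLa cells stably expressing Vif and C-terminally eYFP-tagged A3G, seeded overnight at 37 deg C, then exposed to compound by pintool overnight at 37 deg C. Rise in yellow fluorescence (Ex 488/Em 500-530, Acumen) marks blocked Vif-driven A3G degradation.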
Vif-APOBEC3F blk: qHTS for Inhibitors of Vif-A3F Interactions: qHTS. HeLa A3F-eYFP + Vif (tagged APOBEC3F with the HIV-1 protein that degrades it), YFP fluorescence increase. Potency, µM (doses to about 46.1 µM), for the others: at the top dose activity, negative = active. 0.2% of 390,000 active; note: % of control where 0% means no effect; nearly all actives have a fitted effect of over 65% in size
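Fluorescence increase (Ex 488/Em 500-530) after overnight compound treatment at 37 deg C flags inhibition of Vif-driven A3F-eYFP loss in stable HeLa A3F-eYFP/Vif cells seeded overnight beforehand.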
PINK1 modulator: A Quantitative High throughput Screen to Identify Chemical Modulators of PINK1 Expression; AID 624263, 2012; Potency, µM (titrated, usually from 76.6 µM), inactives show at the top dose activation (PINK1 increase), hits mostly activators; PINK1 immunofluorescence, high-content cytometry, 24 h; 0.2% of 410,000 active; active = well fitted activation curve with a large enough effect; inconclusive = small, poorly fitted or top-dose-only effect; cell line not stated here; note: % of control where 0% means no effect; nearly all actives have a fitted effect of over 65% in size
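Stable cell line treated 24 h with compounds at 5 concentrations (CCCP controls), then fixed and immunostained for PINK1 plus nuclear and cell stains; PINK1 immunofluorescence quantified by laser-scanning microplate cytometry.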
* hit, by the source's call; i = inactive; ? = inconclusive; / = not tested or not shown; [ ] = another dose, or the depositor's remark. Unless noted, calls come from the whole dose curve; as a rule, active = well fitted curve in the direction sought with a large enough effect; inconclusive = small, poorly fitted or top-dose-only effect, or another doubt; inactive = no such curve, though single readings can be large; an effect the other way counts as inactive or inconclusive. Potency is the fitted concentration of half-maximal effect.

SMILES | Epigenetic reg | Vif-APOBEC3G blk | Vif-APOBEC3F blk | PINK1 modulator
Oc1ccccc1N=N/C(=N/Nc1ccccc1O)c1ccccc1 | / | 2% | 0% | -1%
CCSc1nnc(NC(=O)NC(C)(C(F)(F)F)C(F)(F)F)s1 | 3% | -6% | 1% | 20µM*
COc1ccc(/C=C2\SC(=N)N(c3nccs3)C2=O)cc1OC | ? | ? | ? | 12%
COc1cc(N(C)C)c(OC)cc1/C=C/c1ccnc2ccccc12 | / | 7.1µM* | / | 8%
COc1cc(/C=C(/C(=O)c2cccs2)c2nc3ccccc3[nH]2)ccc1O | 6% | 10µM* | -15% | -46%[38.3 µM]
CCCCCCSc1cccc(-c2nc3cc(C)ccn3c2NCc2ccccc2)c1 | / | -2% | ? | ?
Cc1n[nH]c(=S)n1/N=C/c1ccc(OCc2ccc(Cl)cc2Cl)cc1 | -2% | 2% | -2% | 7%
COc1cc(/C=C(\C#N)c2nc3ccc(C)cc3[nH]2)ccc1OCc1ccc(C)cc1 | 5.6µM* | -25% | ? | 8%
COc1ccccc1N1N=C(c2ccc([N+](=O)[O-])cc2)CC1c1ccccc1 (stereo unspecified) | / | 2.5µM* | -953% | 10%
COc1ccc(/C(O)=C/c2nc3ccc(C(=O)NCCc4cccc(C)c4)cc3[nH]c2=O)cc1OC | 18µM* | 0% | ? | 20%
COc1ccc2nc(N3C(=O)/C(=C/c4ccc(Cl)cc4)NC3=S)sc2c1 | ? | -20% | ? | 22µM*
Cc1cc(C(=O)Nc2ccccc2-c2nc(CNC(=O)c3cc4ccccc4cn3)c(C)o2)c(C)o1 | / | / | / | -1%
CC(=O)Nc1ccc(/C=C/c2sc3ccccc3[n+]2CCCCI)cc1 | / | -7% | / | 0%
Cc1cc(C(=O)NCC2CCC3(CCN(Cc4ccc5ccccc5c4)CC3)O2)n(C)n1 (stereo unspecified) | / | / | / | 1%
CCOC(=O)CSc1ccc2ccccc2n1 | -4% | 1% | -15% | 4%
N=c1oc2cc(O)ccc2cc1C(=O)Nc1ccc(F)cc1 | / | -4% | 7% | 14µM*
CCOCCCNC(=O)/C(C#N)=C/c1ccc([N+](=O)[O-])o1 | 4µM* | ? | 13µM* | 0%
Cc1[nH]c2ccccc2c1/C=C/c1cc[n+](C)cc1 | 14µM* | 3.2µM* | ? | ?
CCn1cc(/C=C/c2cc[n+](C)cc2)c2ccccc21 | / | 2.5µM* | -521% | 28µM*
CCO[C@H]1[C@H](NC(=O)c2cccnc2)c2ccccc2C12CCN(C(=O)c1ccoc1)CC2 | / | / | / | 0%
CC(OC(=O)/C(C#N)=C/c1ccc(N(C)C)cc1)C(=O)N(C)Cc1ccccc1 (stereo unspecified) | / | ? | 22µM* | 1%
O=C(Nc1cc(Cl)ccc1-n1cncn1)c1ccc([N+](=O)[O-])s1 | / | ? | ? | 5µM*
O=C(N/N=C/c1c(O)n(-c2ccc(Cl)cn2)c(=O)c2ccccc12)c1ccncc1 | 0% | -19% | 22µM* | 3%
CCN(CC)C(=O)c1ccc(/C=C/c2c[nH]c3ccccc23)[n+](C)c1 | ? | ? | 13µM* | 3%
CC1CN(Cc2cccn2-c2cccnc2)Cc2cc(Cl)ccc2O1 (stereo unspecified) | / | / | / | 2%
Cc1cccc(C(=O)N2CCOc3ccc(CN(C)Cc4cc(C5CC5)n[nH]4)cc3C2)n1 | / | / | / | -1%
CS(=O)(=O)c1ccc2c(c1)sc1nc(=O)c(/C=C3/C=CC(=O)C(O)=C3)c(N)n12 | -2% | 4% | -21% | -1%
N=c1c(C(=O)NCc2ccco2)cc2c(=O)n3ccccc3nc2n1Cc1ccc(Cl)cc1 | 7.1µM* | -9% | -38% | -3%
CCCCN(CCCC)S(=O)(=O)c1ccc(C(=O)Nc2sc3c(c2C(N)=O)CCN(CC)C3)cc1 | ? | ? | 28µM* | 2%
Cc1ccc(SC(=O)c2c([N+](=O)[O-])c(C)nn2C)cc1 | 22µM* | -14% | -13% | 4%

Compound activity deposited in PubChem by National Center for Advancing Translational Sciences (NCATS).
